# Test results: PubChem BioAssay AID651813 (National Center for Advancing Translational Sciences (NCATS), 2012)
# Hit rate of the full screen: of about 2,100 compounds, about 1,100 (52%) were called active. Roughly 27% stayed inconclusive and do not appear here. Calls come from the whole dose curve; as a rule, active = well fitted inhibition curve with a large enough effect; inconclusive = small, poorly fitted or top-dose-only effect; inactive = no such curve, though single readings can be large or run the other way. So high a share suggests a set chosen from earlier hits. The list shows a part of the results.
# Target: DNA dC->dU-editing enzyme APOBEC-3G (Homo sapiens) (UniProt Q9HC16)
# Sequence (Q9HC16 whole entry, looked up): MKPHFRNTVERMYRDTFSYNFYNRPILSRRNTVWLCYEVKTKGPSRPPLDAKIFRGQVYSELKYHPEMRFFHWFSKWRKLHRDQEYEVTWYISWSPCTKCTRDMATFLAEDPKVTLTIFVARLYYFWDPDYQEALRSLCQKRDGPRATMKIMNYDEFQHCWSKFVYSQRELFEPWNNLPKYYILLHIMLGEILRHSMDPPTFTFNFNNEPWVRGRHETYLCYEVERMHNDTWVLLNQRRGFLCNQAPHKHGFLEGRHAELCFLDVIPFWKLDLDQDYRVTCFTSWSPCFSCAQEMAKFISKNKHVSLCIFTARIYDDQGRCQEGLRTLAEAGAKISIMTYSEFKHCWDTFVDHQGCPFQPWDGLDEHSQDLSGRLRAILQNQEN
# Experiment: qHTS for inhibitors of Vif-A3G interactions: Cherry picks counterscreen;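 note: hits raise yellow fluorescence by blocking Vif-driven A3G-eYFP degradation; nearly all actives have a fitted effect of over 70% in size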;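 for max response: max response given as percent of control signal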
# Conditions: HeLa A3G-eYFP + Vif (tagged APOBEC3G with the HIV-1 protein that degrades it), eYFP fluorescence, 24 h
# From the text: The recent discovery and characterization of host restriction factors, which provide a potent defense to invading retroviruses, has provided new targets for antiviral drug development. APOBEC3G (A3G) and APOBEC3F (A3F) are potent cytidine deaminases that block HIV-1 replication; HIV-1 expresses the Vif protein, which counteracts A3G and A3F by binding to them and inducing their proteasomal degradation. The Vif-A3G and Vif-A3F interactions provide two potential targets for development of small molecules which can interfere with the ability of Vif to degrade A3G or A3F. […] To identify inhibitors that can interfere with Vif mediated degradation of A3G and A3F, we have developed Hela cell lines that stably express A3G or A3F tagged with eYFP at the C-terminal end (A3G-eYFP or A3F-eYFP, respectively) and Vif. In the absence of an inhibitor, Vif induces degradation of A3G-eYFP and A3F-eYFP, and the cells are not fluorescent. In the presence of an inhibitor, it is expected that Vif will be unable to degrade A3G-eYFP and/or A3F-eYFP, resulting in an increase in yellow fluorescence. In this counterscreen assay, Vif A3G was screened against the cherry picks ordered from the MLSMR. NIH Chemical Genomics Center [NCGC] NIH Molecular Libraries Probe Centers Network [MLPCN] MLPCN Grant: MH093245 Assay Submitter (PI): Vinay Pathak, National Cancer Institute
# A3G-Vif cells were harvested from T225 flask and resuspended in phenol free OPTI-MEM medium with 5% FBS. Then 5 uL of 140,000 cells/mL resuspended cells was dispensed into each well of low base Aurora COC 1,536-well plates (black walled, clear bottom) using a Multidrop Combi dispenser. After overnight culture at 37 deg C with 5% CO2, a total of 23 nL of compounds at 5 selected concentrations from the NPC or positive control (2 mM stock of MG132) in DMSO was transferred to each well of the assay plate using a pintool (Kalypsys, San Diego, CA), and the plates were further incubated at 37 deg C with 5% CO2 for 24 hours. After that, the plates were measured on Acumen Explorer (TTP Lab Tech). The fluorescence was detected by 488 nm/Ex and […].
# Potency is the fitted concentration of half-maximal effect.
Structure (SMILES),Potency,max response
O=C1NC(c2ccccc2Br)=N/C1=C\c1ccco1,,-4.52% (inactive)
COc1cccc(C(=O)c2sc3nc(-c4ccccc4)cc(C(F)(F)F)c3c2N)c1,0.92 µM (active),
NNC(=O)c1cc2sccc2s1,,2.94% (inactive)
CCN(CC)c1ccc(C=NNc2ccc([N+](=O)[O-])cn2)cc1,1.3 µM (active),
CCCN1C(=O)S/C(=C/c2ccc(N3CCOCC3)o2)C1=O,,50.5% (inactive)
CN[C@H]1CCc2cc(OC)c(OC)c(OC)c2-c2ccc(N(C)CC(OC)OC)c(=O)cc21,6.27 µM (active),
COc1ccc(OC)c(S(=O)(=O)N/N=C\c2cn(CC(N)=O)c3ccccc23)c1,15.8 µM (active),
Cc1ccc(C(=O)c2cc([N+](=O)[O-])ccc2N2CCOCC2)cc1C,0.994 µM (active),
COc1cc(/C=C2/SC(=S)N(CCC(=O)Nc3ccccc3)C2=O)cc(OC)c1OC,20.6 µM (active),
CC1CC(=O)C2=C(C1)OC(N)=C(C#N)C2c1coc2ccccc2c1=O (stereo unspecified),,-19.2% (inactive)
O=C(CN1c2cccc3cccc(c23)S1(=O)=O)Nc1ccc(S(=O)(=O)N2CCOCC2)cc1,,-29.7% (inactive)
CCCCn1c(N)c(N(Cc2ccccc2OC)C(=O)c2ccc([N+](=O)[O-])s2)c(=O)[nH]c1=O,,-2.93% (inactive)
CCOc1ccc(C(=O)COC(=O)Cc2n[nH]c(=O)c3ccccc23)cc1,15.8 µM (active),
COC(=O)C1C2CC3c4[nH]c5cc(OC)ccc5c4CCN3CC2CC(OC(=O)CC(C)=O)C1OC (stereo unspecified),20.6 µM (active),
CCN(CC)c1cc(C)c(/C=C/c2ccnc3ccccc23)cc1C,16.4 µM (active),
CCNc1cc(N2CCN(C3CCCCC3)CC2)c2noc3c2c1C(=O)c1ccccc1-3,7.31 µM (active),
COc1ccc2c(c1)c(/C=C/c1cc[n+](C)cc1)cn2C,2.23 µM (active),
CC1(C)Cc2nc3sc4c(=O)n(CC(=O)NCc5ccccc5)cnc4c3cc2CO1,3.96 µM (active),
CCC(C)[C@H](NC(=O)N1CC(=O)Nc2ccccc21)C(=O)Nc1ccccc1C (stereo partly specified),9.94 µM (active),
Cn1c(=O)c2cc(NC(=O)NCc3ccccc3)ccc2n1C/C=C/c1ccccc1,15.8 µM (active),
O=C(C(=Cc1ccccc1)CN1CCCCC1)c1ccccc1,3.14 µM (active),
Nc1nonc1-c1nc2ccccc2n1CC(=O)Nc1cccc(C(F)(F)F)c1,18.4 µM (active),
COc1cc2c3nnc(-c4ccc(F)cc4)c-3cn(Cc3ccccc3F)c2cc1OC,20.6 µM (active),

Structure (SMILES),Potency,max response
CC(C)OC(=O)c1cc(C(=O)c2cc(F)ccc2O)coc1=N,20.6 µM (active),
CCN1C(=O)/C(=C/c2ccc(N3CCCC3)cc2)NC1=S,,47.9% (inactive)
O=[N+]([O-])c1ccc(C2=Nc3cc(Cl)ccc3OC2)cc1,,-16.9% (inactive)
C1=Cc2ccccc2/C1=C\c1cc2c3c(c1)CCCN3CCC2,13 µM (active),
CCOc1ccc(C(C)=O)cc1COc1cccnc1[N+](=O)[O-],12.5 µM (active),
O=C1CN(C(=O)c2cc(Br)c(Br)s2)c2ccccc2N1,12.5 µM (active),
CCN1C(=O)/C(=C/C=C2\N(CC)c3cc(S(=O)(=O)N(C)C)ccc3N2c2ccccc2)SC1=S,1.12 µM (active),
CC1C/C(=N\NC(N)=S)c2cc(Cl)ccc2S1 (stereo unspecified),,-16.7% (inactive)
Cn1c(=S)c2[nH]c(SCCN3CCCC3)nc2n(C)c1=O,,14.3% (inactive)
O=C(Nc1ncc(Cc2ccc(SC(F)F)cc2)s1)c1ccccc1,1.98 µM (active),
Cc1ccc(C)c2nc3sc(C(=O)N4CCOCC4)c(N)c3cc12,17.7 µM (active),
c1ccc(-c2nccc(-c3ccc4c(c3)OCO4)n2)cc1,4.98 µM (active),
CCOC(=O)c1c(CC(C)C)csc1/N=C/C1C(=O)CCCC1=O,,-2.9% (inactive)
COc1ccc(-c2nnc(NC(=O)c3ccc([N+](=O)[O-])o3)o2)c(OC)c1,,-27.9% (inactive)
COc1ccc(NC(=O)COC(=O)c2cc(OC)c(OC)cc2NC(=O)c2ccco2)cc1OC,,9.25% (inactive)
FC(F)(Cl)c1nnc2ccc(Cl)nn12,6.27 µM (active),
COC(=O)c1c(N2C(=O)[C@H]3[C@@H](C2=O)[C@]2(C(=O)Nc4c(C)cccc42)N2CCC[C@@H]32)sc(C)c1C,6.27 µM (active),
CCN(CC)c1ccc(/C=N/N=C(N)N)c(O)c1,5.59 µM (active),
CCOc1cc(C)nc(NCc2ccccc2)n1,,-21.7% (inactive)
O=[N+]([O-])c1cc(O)c2ncccc2c1,,-9.81% (inactive)
CO/N=C\CC(=O)Nc1ccc(Cl)c(Cl)c1,9.94 µM (active),
CCOC(=O)Nc1cc2c(c(N)n1)N=C(c1ccccc1)CN2,0.058 µM (active),
O=C1c2ccccc2C(=O)c2c(/C=C/N3CCCCC3)ccnc21,23.1 µM (active),
